Measured values as given in PubChem BioAssay (NCATS).
Records with an inconclusive call do not appear. Entries that show only a call come without a potency. The source made the active and inactive calls. Unless noted, the call rests on the fitted dose curve; in most records, active means well fitted curve in the direction sought with a large enough effect; inconclusive means small, poorly fitted or top-dose-only effect, or another doubt; inactive means no such curve, though single readings can be large; an effect the other way counts as inactive or inconclusive.

Assays:
[1] = target: Parathyroid hormone/parathyroid hormone-related peptide receptor (Homo sapiens) (UniProt Q03431); experiment: qHTS for PTHR1 Agonists: Optimization Screen against the NCGC LOPAC library (AID 1347079); conditions: HEK293 GP2 PTHR1 GloSensor cAMP luminescence, 1 h; series mostly up to 57.1 µM;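 further: GloSensor cAMP luminescence in HEK-293 GP2 cells expressing human PTHR1 with IBMX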
Parathyroid hormone/parathyroid hormone-related peptide receptor (Homo sapiens), sequence (Q03431 whole entry, looked up): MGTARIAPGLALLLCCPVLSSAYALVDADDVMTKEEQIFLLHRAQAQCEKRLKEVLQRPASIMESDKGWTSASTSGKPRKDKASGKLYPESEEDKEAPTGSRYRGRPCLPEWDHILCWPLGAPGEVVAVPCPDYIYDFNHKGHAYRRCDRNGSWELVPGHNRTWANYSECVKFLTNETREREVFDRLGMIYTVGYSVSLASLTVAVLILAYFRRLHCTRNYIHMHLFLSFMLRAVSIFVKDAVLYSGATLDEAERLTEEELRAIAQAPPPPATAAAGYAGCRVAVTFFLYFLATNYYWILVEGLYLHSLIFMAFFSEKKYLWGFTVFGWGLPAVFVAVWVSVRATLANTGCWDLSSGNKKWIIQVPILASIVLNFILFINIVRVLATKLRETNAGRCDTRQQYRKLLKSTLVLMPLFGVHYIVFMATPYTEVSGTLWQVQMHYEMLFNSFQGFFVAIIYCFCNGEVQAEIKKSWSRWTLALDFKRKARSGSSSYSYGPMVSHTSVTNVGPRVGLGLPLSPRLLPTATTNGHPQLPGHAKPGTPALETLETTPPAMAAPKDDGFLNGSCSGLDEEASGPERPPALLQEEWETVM
How it was run: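 HEK-293 GP2 cells, PTHR1 + GloSensor cAMP; 3000 cells/well, o/n. Luciferin + IBMX 0.5mM each (stock), 1 hr 37C. Cpd titration, 1 hr 37C. Lum after 15 min RT. Ctrl M-PTH(1-15) top 10uM.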

[2] = qHTS for Inhibitors of the Functional Ribonucleoprotein Complex (vRNP) of Lassa (LASV) Arenavirus: LASV Primary Screen - GLuc reporter signal (AID 1347082; calls by dose curve; tested in HEK293 reporter line; further: nearly all actives have a fitted effect of over 60% in size; further: potency means the concentration at half of the fitted maximal effect); conditions: LASV minigenome vRNP, Gaussia luciferase reporter; series mostly up to 57.5 µM
[3] = qHTS for Inhibitors of the Functional Ribonucleoprotein Complex (vRNP) of Lassa (LASV) Arenavirus: Viability assay - alamar blue signal for LASV Primary Screen (AID 1347083; calls by dose curve; tested in HEK293 reporter line; further: nearly all actives have a fitted effect of over 80% in size; further: potency means the concentration at half of the fitted maximal effect); conditions: cell viability, alamar blue fluorescence (LASV minigenome counter-screen); series mostly up to 57.5 µM
[4] = qHTS for Inhibitors of the Functional Ribonucleoprotein Complex (vRNP) of Lymphocytic Choriomeningitis Arenaviruses (LCMV): Viability assay - alamar blue signal for LCMV Primary Screen (AID 1347085; calls by dose curve; tested in HEK293 reporter line; further: nearly all actives have a fitted effect of over 80% in size); conditions: alamar blue viability counter-screen, LCMV vRNP screen cells; series mostly up to 57.5 µM
[5] = target: Nucleoprotein (Lymphocytic choriomeningitis virus (strain Armstrong)) (UniProt P09992); experiment: qHTS for Inhibitors of the Functional Ribonucleoprotein Complex (vRNP) of Lymphocytic Choriomeningitis Arenaviruses (LCMV): LCMV Primary Screen - GLuc reporter signal (AID 1347086; calls by dose curve; further: nearly all actives have a fitted effect of over 70% in size); conditions: LCMV minigenome vRNP cell assay, Gaussia luciferase reporter; series mostly up to 57.5 µM
Nucleoprotein (Lymphocytic choriomeningitis virus (strain Armstrong)), sequence (P09992 whole entry, looked up): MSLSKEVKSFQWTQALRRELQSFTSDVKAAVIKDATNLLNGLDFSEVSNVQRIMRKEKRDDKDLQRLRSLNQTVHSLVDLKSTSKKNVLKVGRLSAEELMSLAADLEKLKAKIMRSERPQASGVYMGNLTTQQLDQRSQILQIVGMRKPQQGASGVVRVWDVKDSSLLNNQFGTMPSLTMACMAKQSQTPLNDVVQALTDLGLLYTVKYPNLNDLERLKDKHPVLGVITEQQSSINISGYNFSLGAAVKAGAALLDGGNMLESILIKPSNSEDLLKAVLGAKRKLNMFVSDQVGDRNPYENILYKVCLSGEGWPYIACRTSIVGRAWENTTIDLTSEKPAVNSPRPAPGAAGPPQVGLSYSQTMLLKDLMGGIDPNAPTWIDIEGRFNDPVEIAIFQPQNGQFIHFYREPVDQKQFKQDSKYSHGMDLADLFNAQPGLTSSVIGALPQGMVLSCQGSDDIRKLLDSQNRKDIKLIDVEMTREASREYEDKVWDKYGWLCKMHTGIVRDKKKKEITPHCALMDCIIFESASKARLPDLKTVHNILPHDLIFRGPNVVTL

[6] = target: Atrial natriuretic peptide receptor 1 (Homo sapiens) (UniProt P16066); experiment: Natriuretic polypeptide receptor (hNpr1) antagonism - Pilot screen (AID 1347049; calls by dose curve;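 further: HEK293 cells with hNpr1 and GloSensor cGMP luciferase stimulated by 0.1 nM hNppA; agonist-evoked cGMP luminescence read 20 min after hNppA addition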); conditions: hNpr1 cells, antagonist mode cGMP read-out; series mostly up to 57.5 µM
Atrial natriuretic peptide receptor 1 (Homo sapiens), sequence (P16066 whole entry, looked up): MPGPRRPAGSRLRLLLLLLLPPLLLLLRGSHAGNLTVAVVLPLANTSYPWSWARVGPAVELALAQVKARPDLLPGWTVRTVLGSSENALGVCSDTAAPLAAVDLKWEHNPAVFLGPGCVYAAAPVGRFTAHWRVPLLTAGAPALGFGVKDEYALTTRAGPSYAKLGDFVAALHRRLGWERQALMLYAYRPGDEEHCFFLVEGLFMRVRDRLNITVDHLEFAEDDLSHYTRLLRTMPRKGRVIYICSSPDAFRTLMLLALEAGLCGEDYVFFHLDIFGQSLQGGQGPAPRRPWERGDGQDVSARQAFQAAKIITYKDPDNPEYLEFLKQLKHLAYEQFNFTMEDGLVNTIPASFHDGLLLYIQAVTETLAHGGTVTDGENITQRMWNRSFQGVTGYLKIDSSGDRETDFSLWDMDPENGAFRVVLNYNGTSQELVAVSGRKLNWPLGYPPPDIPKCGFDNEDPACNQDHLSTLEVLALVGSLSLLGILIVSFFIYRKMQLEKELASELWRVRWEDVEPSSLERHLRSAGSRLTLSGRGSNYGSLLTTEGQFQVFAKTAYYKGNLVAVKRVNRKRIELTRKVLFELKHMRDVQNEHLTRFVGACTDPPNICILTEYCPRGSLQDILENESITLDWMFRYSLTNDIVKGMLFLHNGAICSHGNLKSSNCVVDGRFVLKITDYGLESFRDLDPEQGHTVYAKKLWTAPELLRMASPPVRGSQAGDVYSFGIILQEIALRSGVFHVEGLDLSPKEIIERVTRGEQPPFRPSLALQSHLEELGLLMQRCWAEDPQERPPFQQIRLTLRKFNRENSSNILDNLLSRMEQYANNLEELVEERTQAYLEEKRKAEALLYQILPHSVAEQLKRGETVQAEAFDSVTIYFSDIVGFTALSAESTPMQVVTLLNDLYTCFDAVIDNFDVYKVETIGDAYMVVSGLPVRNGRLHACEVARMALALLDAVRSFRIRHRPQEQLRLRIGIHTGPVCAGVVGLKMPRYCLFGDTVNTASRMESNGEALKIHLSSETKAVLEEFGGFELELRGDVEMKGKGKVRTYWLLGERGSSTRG
How it was run: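 Receptor antagonism read as cGMP-dependent luminescence in hNpr1/pGS-40F HEK293 cells: pre-read after 30 min compound exposure, post-read 20 min after hNppA agonist at 0.1 nM final, all at room temperature, protected from light; A-71915 titration as control.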

[7] = target: Atrial natriuretic peptide receptor 2 (Homo sapiens) (UniProt P20594); experiment: Natriuretic polypeptide receptor (hNpr2) antagonism - Pilot subtype selectivity assay (AID 1347050; calls by dose curve); conditions: NPR2-expressing cells, cGMP antagonist-mode read-out; series mostly up to 38.3 µM
Atrial natriuretic peptide receptor 2 (Homo sapiens), sequence (P20594 whole entry, looked up): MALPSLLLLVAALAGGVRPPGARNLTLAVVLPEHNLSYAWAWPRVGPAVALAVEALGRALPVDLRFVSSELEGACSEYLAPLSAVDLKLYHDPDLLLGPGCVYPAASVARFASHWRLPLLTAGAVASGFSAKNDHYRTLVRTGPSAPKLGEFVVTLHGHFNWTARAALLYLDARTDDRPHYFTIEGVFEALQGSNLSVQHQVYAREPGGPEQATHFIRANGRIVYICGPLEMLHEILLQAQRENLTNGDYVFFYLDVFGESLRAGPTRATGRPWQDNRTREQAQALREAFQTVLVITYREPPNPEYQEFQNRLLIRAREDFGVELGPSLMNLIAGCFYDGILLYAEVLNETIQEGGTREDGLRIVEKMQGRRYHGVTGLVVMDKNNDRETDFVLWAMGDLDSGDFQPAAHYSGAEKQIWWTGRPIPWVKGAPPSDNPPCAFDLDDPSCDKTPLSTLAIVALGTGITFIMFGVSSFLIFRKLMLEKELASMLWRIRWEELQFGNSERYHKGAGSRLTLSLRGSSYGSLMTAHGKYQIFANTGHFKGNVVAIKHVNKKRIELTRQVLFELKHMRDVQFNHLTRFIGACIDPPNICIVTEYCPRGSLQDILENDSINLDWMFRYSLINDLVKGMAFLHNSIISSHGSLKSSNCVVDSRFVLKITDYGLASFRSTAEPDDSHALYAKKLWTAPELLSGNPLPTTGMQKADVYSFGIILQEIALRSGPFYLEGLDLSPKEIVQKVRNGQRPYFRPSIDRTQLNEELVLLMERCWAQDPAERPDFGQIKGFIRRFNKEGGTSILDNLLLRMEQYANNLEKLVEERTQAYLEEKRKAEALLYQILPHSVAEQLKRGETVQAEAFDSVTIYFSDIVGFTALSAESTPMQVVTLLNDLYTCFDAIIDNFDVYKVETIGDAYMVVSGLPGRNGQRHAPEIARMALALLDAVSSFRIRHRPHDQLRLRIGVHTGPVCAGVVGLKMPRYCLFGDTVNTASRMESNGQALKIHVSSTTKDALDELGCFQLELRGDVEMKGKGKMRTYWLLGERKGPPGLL
How it was run: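 Antagonist mode: compounds (LOPAC1280, seven 1:5 dilutions) added 30 min before 1 nM hNppC stimulation of hNpr2-HEK293 cGMP-sensor cells; luminescence read before and 20 min after agonist at ambient temperature.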

[8] = NS1 protein of Zika virus - qHTS assay to identify small molecule inhibitors in human HEK 293 cells (AID 1347053); conditions: HEK293 ZIKV MR766 infection, NS1 TR-FRET, 24 h; series mostly up to 46.1 µM; further: nearly all actives have a fitted effect of over 55% in size
How it was run: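 Readout was TR-FRET using paired anti-NS1 antibodies after 24 h infection of HEK 293 cells with ZIKV MR766 (MOI = 0.5). Compound preceded virus by 1 h; reduced signal reflects lower NS1 expression.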

[9] = target: T1, Tyrosine-protein phosphatase non-receptor type substrate 1 (Homo sapiens) + Leukocyte surface antigen CD47 (Homo sapiens) (UniProt P78324+Q08722); experiment: CD47-SIRPalpha protein protein interaction - LANCE assay qHTS validation (AID 1347057; active means well fitted curve in the direction sought with a large enough effect in the signal ratio, with a control signal flat, not every such curve was filed as active; the % refers to the signal ratio); conditions: Recombinant CD47-His / biotin-SIRPalpha, TR-FRET ratio; series mostly up to 38.3 µM
T1 sequence (P78324 whole entry, looked up, the tested form may be a part): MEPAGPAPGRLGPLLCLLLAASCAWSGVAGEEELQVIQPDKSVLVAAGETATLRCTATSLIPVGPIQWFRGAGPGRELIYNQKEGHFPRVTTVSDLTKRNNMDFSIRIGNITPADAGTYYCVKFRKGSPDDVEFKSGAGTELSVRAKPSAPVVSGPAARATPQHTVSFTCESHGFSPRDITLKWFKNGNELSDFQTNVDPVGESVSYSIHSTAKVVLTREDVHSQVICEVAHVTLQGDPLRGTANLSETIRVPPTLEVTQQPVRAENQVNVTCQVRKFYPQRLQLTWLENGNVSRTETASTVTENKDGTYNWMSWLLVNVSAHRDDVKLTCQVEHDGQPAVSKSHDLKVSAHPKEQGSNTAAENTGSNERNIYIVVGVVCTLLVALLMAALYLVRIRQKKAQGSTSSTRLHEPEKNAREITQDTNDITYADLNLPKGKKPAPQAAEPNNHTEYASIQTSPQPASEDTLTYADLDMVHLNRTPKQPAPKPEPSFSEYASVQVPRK
T1 sequence (Q08722 whole entry, looked up, the tested form may be a part): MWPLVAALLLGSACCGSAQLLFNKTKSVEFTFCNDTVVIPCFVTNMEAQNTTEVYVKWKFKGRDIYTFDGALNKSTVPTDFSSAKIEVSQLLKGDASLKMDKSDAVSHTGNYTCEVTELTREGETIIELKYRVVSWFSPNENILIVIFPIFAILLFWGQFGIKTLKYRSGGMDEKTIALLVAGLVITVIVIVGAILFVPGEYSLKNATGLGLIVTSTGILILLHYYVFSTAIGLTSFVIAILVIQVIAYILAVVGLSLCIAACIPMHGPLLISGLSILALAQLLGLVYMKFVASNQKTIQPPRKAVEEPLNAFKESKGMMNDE
How it was run: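 Inhibition of soluble CD47/SIRPalpha ectodomain association by titrated compounds, measured as 665/615 nm time-resolved FRET ratio after sequential 30 min room-temperature incubations.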

[10] = target: T1, Tyrosine-protein phosphatase non-receptor type substrate 1 (Homo sapiens) + Leukocyte surface antigen CD47 (Homo sapiens); experiment: CD47-SIRPalpha protein protein interaction - Alpha assay qHTS validation (AID 1347059); conditions: AlphaScreen CD47-His/biotin-SIRPalpha binding, LOPAC; series mostly up to 38.3 µM;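 further: bead proximity luminescence from CD47 binding SIRPalpha after compound preincubation with SIRPalpha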; further: potency means the concentration at half of the fitted maximal effect
How it was run: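 AlphaScreen signal between CD47-His (12.5 nM) and biotin-SIRPalpha (25 nM) soluble extracellular domains, bead-captured via Ni-NTA and streptavidin. Compounds, in 7-point titrations, met SIRPalpha 30 min before CD47; PBS pH 7.4 with 0.05% IGEPAL.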

[11] = target: T1, Tyrosine-protein phosphatase non-receptor type substrate 1 (Homo sapiens) + Leukocyte surface antigen CD47 (Homo sapiens); experiment: CD47-SIRPalpha protein protein interaction - HTRF assay qHTS validation (AID 1347058; active means well fitted curve in the direction sought with a large enough effect in the signal ratio, not every such curve was filed as active; the % refers to the signal ratio); conditions: TR-FRET HTRF CD47-His / biotin-SIRPalpha binding, ratio 665/615; series mostly up to 38.3 µM
How it was run: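 Soluble extracellular domains (6His-CD47, Avi-tag-biotinylated SIRPalpha) in PBS pH 7.4 with 0.05% IGEPAL CA-630. Compounds were preincubated 30 min at RT with CD47 and anti-His-Eu, then SIRPalpha and SAV-XL665 were added. TR-FRET 665/615 ratio.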

| SMILES | Potency [1] | Potency [2] | Potency [3] | Potency [4] | Potency [5] | Potency [6] | Potency [7] | outcome [8] | Potency [9] | Potency [10] | outcome [11] |
| --- | --- | --- | --- | --- | --- | --- | --- | --- | --- | --- | --- |
| O=c1c2ccccc2[se]n1-c1ccccc1 | inactive | inactive | inactive | inactive | inactive |  |  |  |  |  |  |
| N[C@@H](Cn1oc(=O)[nH]c1=O)C(=O)O | inactive | inactive | inactive | inactive | inactive | inactive | inactive | inactive | inactive | inactive |  |
| CC1OC1P(=O)(O)O (stereo not drawn) |  | inactive | inactive | inactive | inactive |  |  |  |  |  |  |
| Nc1cc2c(ncn2CCOCP(=O)(O)O)c(=O)[nH]1 |  |  |  |  |  |  |  | inactive | inactive | inactive | inactive |
| NC(C(=O)O)c1cc(=O)[nH]o1 (stereo not drawn) | inactive | inactive | inactive | inactive | inactive | inactive | inactive | inactive | inactive | inactive |  |
| CN(N=O)c1cc(O)ccc1O | inactive | inactive | inactive | inactive | inactive | inactive |  | inactive | inactive |  |  |
| C[C@H]1C2Cc3ccc(O)cc3[C@@]1(C)CCN2CC1CC1 |  |  |  |  |  |  |  | inactive | inactive | inactive | inactive |
| C=CCN1CCC23c4c5ccc(O)c4O[C@H]2C(=O)CC[C@@]3(O)C1C5 (stereo partly drawn) | inactive | inactive | inactive | inactive | inactive | inactive | inactive | inactive | inactive | inactive | inactive |
| O=C1/C(=C/c2ccccc2)C[C@@]2(O)[C@H]3Cc4ccc(O)c5c4[C@@]2(CCN3CC2CC2)[C@H]1O5 |  |  |  |  |  |  |  |  | inactive | inactive |  |
| Cc1o[nH]c(=O)c1CC(N)C(=O)O (stereo not drawn) | inactive | inactive | inactive | inactive | inactive | inactive | inactive | inactive | inactive | inactive | inactive |
| CCCCCCC(C)(C)c1ccc([C@@H]2C[C@H](O)CC[C@H]2CCCO)c(O)c1 | inactive | inactive |  | inactive |  | inactive | inactive |  |  |  |  |
| CC(C)CC(NP(=O)(O)O[C@@H]1O[C@@H](C)[C@H](O)[C@@H](O)[C@H]1O)C(=O)NC(Cc1c[nH]c2ccccc12)C(=O)O (stereo partly drawn) |  | inactive | inactive | inactive | inactive |  |  |  |  |  |  |
| CN1CC[C@@]2(C)c3cc(O)ccc3N(C)C12 (stereo partly drawn) | inactive | inactive | inactive | inactive | inactive | inactive | inactive | inactive | inactive | inactive |  |
| N#C/C(=C/c1ccc(O)c(O)c1)C(N)=S |  | inactive | inactive | inactive | inactive | inactive | inactive | inactive |  |  |  |
| C[N+]1(C)CCc2cc3c(cc2[C@H]1[C@@H]1OC(=O)c2c1ccc1c2OCO1)OCO3 | inactive | inactive | inactive | inactive | inactive | inactive | inactive | inactive | inactive | inactive | inactive |
| C=CCN1CCc2cccc3c2[C@H]1Cc1ccc(O)c(O)c1-3 | inactive | inactive | inactive | inactive | inactive | inactive | inactive |  |  |  |  |
| CN(C(=O)Cc1ccc(Cl)c(Cl)c1)C(CN1CCCC1)c1cccc(OCC(=O)O)c1 (stereo not drawn) | inactive | inactive | inactive | inactive | inactive | inactive | inactive | inactive | inactive | inactive | inactive |
| CCCN1CCc2cc(O)cc3c2[C@H]1Cc1ccc(O)c(O)c1-3 | inactive | inactive | inactive | inactive | inactive | inactive | inactive | inactive |  | inactive |  |

| SMILES | Potency [1] | Potency [2] | Potency [3] | Potency [4] | Potency [5] | Potency [6] | Potency [7] | outcome [8] | Potency [9] | Potency [10] | outcome [11] |
| --- | --- | --- | --- | --- | --- | --- | --- | --- | --- | --- | --- |
| O=c1ccc2[nH]cc(C3=CCNCC3)c2[nH]1 |  |  |  |  |  |  |  | inactive | inactive | inactive |  |
| C[N+]1(C)CCC(OC(=O)C(c2ccccc2)c2ccccc2)CC1 |  | inactive | inactive | inactive | inactive |  |  |  |  |  |  |
| CCN(CC)c1ncnc2c1ncn2[C@@H]1O[C@H](COP(=O)(O)OP(=O)(O)C(Br)(Br)P(=O)(O)O)[C@@H](O)[C@H]1O |  | inactive | inactive | inactive | inactive |  |  |  |  |  |  |
| C[C@]12Cc3cn4c(nc3C=C1CCC1C2CC[C@@]2(C)[C@H]1CC[C@@]2(O)C#N)nc1ccccc14 (stereo partly drawn) | inactive |  |  |  |  |  |  | inactive | inactive | inactive |  |
| COC(=O)N1CCN(C(=O)Cc2ccc(Cl)c(Cl)c2)C(CN2CCCC2)C1 (stereo not drawn) | inactive | inactive | inactive | inactive | inactive | inactive | inactive | inactive | inactive | inactive | inactive |
| CC(=O)c1c(O)c(C)c(O)c(Cc2c(O)c3c(c(C(=O)/C=C/c4ccccc4)c2O)OC(C)(C)C=C3)c1O | inactive | inactive | inactive | inactive | inactive | inactive |  |  | inactive | 16.5 µM (active) |  |
| CC1(C(=O)O)C2CCC(O2)C1(C)C(=O)O (stereo not drawn) | inactive |  |  |  |  | inactive | inactive |  | inactive | inactive | inactive |
| CNc1ccc2oc(C[C@H]3O[C@@]4(CC[C@H]3C)O[C@H]([C@H](C)C(=O)c3ccc[nH]3)[C@H](C)C[C@H]4C)nc2c1C(=O)O | inactive | 7.08 µM (active) | 11.2 µM (active) | inactive | inactive | inactive | inactive |  | inactive | inactive | inactive |
| C[C@H](N)Cc1cccc(C(F)(F)F)c1 | inactive | inactive | inactive | inactive | inactive | inactive |  | inactive | inactive | inactive | inactive |
| C=CCN1C[C@@H](C)N([C@H](c2ccc(C(=O)N(CC)CC)cc2)c2cccc(OC)c2)C[C@@H]1C | inactive |  |  |  |  | inactive | inactive |  | inactive | inactive | inactive |
| NC(=O)COc1c(F)cc(SCCNS(=O)(=O)c2ccccc2)cc1F | inactive | inactive | inactive | inactive | inactive | inactive | inactive | inactive | inactive | inactive | inactive |
| Nc1ccc(CCN2CCN(c3cccc(C(F)(F)F)c3)CC2)cc1 | inactive | inactive | inactive | inactive | inactive | inactive | inactive | inactive | inactive | inactive | inactive |
| CO[C@H]1CC=C2CCN3CCC4=C(CC(=O)OC4)[C@]23C1 | inactive | inactive | inactive | inactive | inactive | inactive | inactive | inactive | inactive | inactive | inactive |
| Oc1ccc2c3c1O[C@H]1c4oc5ccccc5c4C[C@@]4(O)C(C2)N(CC2CC2)CCC314 (stereo partly drawn) | inactive |  | inactive | inactive |  | inactive | inactive |  | inactive |  | inactive |
| [Cl-].[Cl][Pt].[NH2-].[NH2-].c1ccncc1 |  |  |  |  |  |  |  | inactive |  |  |  |
| CC(C)(C)OC(=O)NC1[C@H]2CNC[C@@H]12 (stereo partly drawn) |  |  |  |  |  |  |  | inactive | inactive | inactive | inactive |
| O=C(NC1CN2CCC1CC2)c1cc2ccoc2cn1 (stereo not drawn) |  |  |  |  |  |  |  | inactive | inactive | inactive | inactive |
